These results are taken from PubChem BioAssay (Tox21).

SMILES strings stand for the structures. Inconclusive results are not listed. Unmarked numbers belong to inactive results. The source made the active and inactive calls. Calls follow the shape of the dose curve; as a rule, active = well fitted cell-killing curve with a large enough effect in the repeat runs; inconclusive = weak or mixed curves, or effect the other way; inactive = flat fitted curve, though single readings scatter.
% is scaled to controls: 0 for no effect and ±100 for the full control effect.

A short description of the assay: qHTS assay to identify small molecule agonists of the constitutive androstane receptor (CAR) signaling pathway - cell viability counter screen (AID 1224836). Also: nearly all actives have a fitted effect of over 45% in size. Particulars: HepG2-CYP2B6-hCAR viability, CellTiter-Fluor, 23 h, PK11195 added to every well; series mostly up to 92.4 µM. The source says: U.S. Tox21 Program National Center for Advancing Translational Sciences [NCATS] NIH Chemical Genomics Center [NCGC] U.S. Environmental Protection Agency [EPA] National Institutes of Environmental Health Sciences [NIEHS] National Toxicology Program [NTP] U.S. Food and Drug Administration [FDA] Tox21 Assay Overview: The constitutive androstane receptor (CAR) is a nuclear receptor which regulates multiple drug metabolizing enzymes (DMEs) and transporters. Activating CAR will generally increase the transcription and subsequent translation of CYP2B6 and CYP3A4. These two DMEs represent about 50% of the drug metabolizing potential in the body. […] Recently, there have also been studies performed indicating CARs role in energy metabolism and cancer therapy. Therefore, inducing CARs activity could have a potential effect on diabetes and cancer. Identifying environmental toxins and compounds which modulate CAR, through the use of the Tox21 10K compound collection, will be an important step in determining the toxicity and potential therapeutic effects these factors will have on the human body. To differentiate true CAR agonists from cytotoxic substances, the assay is multiplexed with a cell viability assay.
Tox21 Assay Protocol Summary: A double-stable (hCAR and CYP2B6-2.2kb) transfected cell line, derived from human hepatoma (HepG2) cells, was utilized for the duration of the quantitative high-throughput screens. The HepG2-CYP2B6-hCAR cells were dispensed at 2500 cells/4 uL/well in 1536-well white solid bottom plates using a Multidrop Combi. After the assay plates were incubated at 37 C/5% CO2 for 4 hrs, 23 nL of compounds at 15 concentrations (from 5-48 columns) or positive control (from 1 to 4 columns) were transferred to the assay plates using a Pintool station. One uL of PK11195 (final concentration = 0.75 uM) was added, using a Flying Reagent Dispenser, inside each well. After a 23 hr incubation period at 37 C/5% CO2, 1 uL of CellTiter-Fluor reagent was added into each well of the assay plates using a Flying Reagent Dispenser. The fluorescence intensity in the plates was then measured using a ViewLux plate reader.
On the technique in general: In qHTS, concentration-response curves come from the screen itself.
For `CC(Oc1cc(Cl)ccc1Cl)C(=O)O` (stereo not given), the call was inactive.
For the molecule `C=CCCCCCCCC`, the result was inactive.
On the same count and under the same terms, the result for `CC1OCCC1=O` (stereo not given) reads “inactive”; that for `C=CCCCC`, “inactive”; that for `CCC/C=C(\C=O)CC`, “inactive”.
For `CCO[Si](CC)(OCC)OCC`, the outcome was inactive.
Same read-out and setting: as for `Cn1c(=O)c2[nH]c(Br)nc2n(C)c1=O`, the entry is “inactive”; as for `N#Cc1ccccc1O`, “inactive”; as for `COc1ccc(CCO)cc1`, “inactive”.
With `C=CC/C=C/C`, the outcome was inactive.
Still for that read-out and setting: as for `O=C1NC(c2ccccc2)(c2ccccc2)C(=O)N1COP(=O)(O)O`, the entry is “inactive”.
Turning to `Cc1ccc(C(=O)O)cc1[N+](=O)[O-]`, the molecule was called inactive.
The same measure, in the same setting: the result for `c1ccc(B(c2ccccc2)c2ccccc2)cc1` reads “inactive”; that for `O/N=C/C=N/O`, “inactive”.
With `CCCC(CC)c1ccccc1` (stereo not given), the outcome was inactive.
Turning to `CC(=O)CCc1ccc(OC(C)=O)cc1`, the result was inactive.
Regarding `OCC1(CO)COCOC1`, the outcome was inactive.
On the same count and under the same terms, the result for `CC1c2ccccc2CN1NC(=O)c1ccc(Cl)c(S(N)(=O)=O)c1` (stereo not given) reads “inactive”.
In the case of `COc1ccc2c(c1)c1c3n2CCN(C)C3=NCC1`, the call was inactive.
As for `COc1cc(OC)nc(O[C@H](C(=O)O)C(OC)(c2ccccc2)c2ccccc2)n1`, the molecule was called inactive.
Still for that read-out and setting: the result for `CC(CO)(CO)CO` reads “inactive”; that for `CCCCOCC(C)O` (stereo not given), “inactive”.
Same read-out and setting: the result for `OC[C@@H](O)C(O)[C@@H](O)CO` (stereo not given in full) reads “inactive”; that for `CC12CCC(C1)C(C)(C)C2O` (stereo not given), “inactive”.
`O=S(=O)(O)c1ccc2c(N=Nc3ccc(S(=O)(=O)O)c4ccccc34)c(O)c(S(=O)(=O)O)cc2c1`: the viability change, negative = cytotoxic is -7.02% [at 8.39 µM].
Turning to `O=C(CN1CCNCC1)NC1CCCCC1`, the outcome was inactive.
Still for that read-out and setting: as for `O=C(O)CCCCCC(=O)O`, the entry is “inactive”; as for `CC1CC(=O)CC(C)(C)C1` (stereo not given), “inactive”; as for `Cn1nnc2c(C(N)=O)ncn2c1=O`, “inactive”.
On to `N[C@@H](Cc1ccc(O)cc1)C(=O)O`, for which the viability change, negative = cytotoxic is -0.95% [at 8.39 µM].
Turning to `N[C@@H](CSCCCO)C(=O)O`, the viability change, negative = cytotoxic is 3.99% [at 19 µM].
In the case of `C=CCCCCCCCCC(=O)OCCCC`, the call was inactive.
On the same count and under the same terms, the result for `COc1cc2c(cc1OC)C(=O)C(CC1CCN(Cc3ccccc3)CC1)C2` (stereo not given) reads “inactive”.
On to `CSc1cnccn1`, for which the outcome was inactive.
The same measure, in the same setting: as for `O=C(O)c1cc2ccccc2nc1C(=O)O`, the entry is “inactive”; as for `C=C(C)[C@@H]1CC=C(C)CC1`, “inactive”; as for `C/C(CC(C)C)=N\O`, “inactive”.
For the molecule `CC1(C)Cc2cccc(N)c2O1`, the molecule was called inactive.
With `COC(=O)CCCCC(CCSS/C(CCO)=C(\C)N(C=O)Cc1cnc(C)nc1N)SC(C)=O` (stereo not given), the call was inactive.
For the molecule `NCC1(Cc2noc(=O)[nH]2)CCCCC1`, the call was inactive.
